Data published in PMC7862700, “An all-to-all approach to the identification of sequence-specific readers for epigenetic DNA modifications on cytosine”.

Key:
Assay in all cases: DAPPL (digital affinity profiling via proximity ligation, sequencing); 10 mM Tris-HCl pH 7.5, 50 mM NaCl, 1 mM DTT, 4% glycerol, room temperature, 30 min; GST-TFs on glutathione beads, 16-mer random dsDNA library, 0.1% formaldehyde crosslink after washing; high values mean tight binding
Settings in all cases: protein: recombinant; tags: N-terminal GST; dsDNA, one strand shown
ERF = biological target: T1, ERF (Homo sapiens, UniProt P50548 1-548)
T1 sequence: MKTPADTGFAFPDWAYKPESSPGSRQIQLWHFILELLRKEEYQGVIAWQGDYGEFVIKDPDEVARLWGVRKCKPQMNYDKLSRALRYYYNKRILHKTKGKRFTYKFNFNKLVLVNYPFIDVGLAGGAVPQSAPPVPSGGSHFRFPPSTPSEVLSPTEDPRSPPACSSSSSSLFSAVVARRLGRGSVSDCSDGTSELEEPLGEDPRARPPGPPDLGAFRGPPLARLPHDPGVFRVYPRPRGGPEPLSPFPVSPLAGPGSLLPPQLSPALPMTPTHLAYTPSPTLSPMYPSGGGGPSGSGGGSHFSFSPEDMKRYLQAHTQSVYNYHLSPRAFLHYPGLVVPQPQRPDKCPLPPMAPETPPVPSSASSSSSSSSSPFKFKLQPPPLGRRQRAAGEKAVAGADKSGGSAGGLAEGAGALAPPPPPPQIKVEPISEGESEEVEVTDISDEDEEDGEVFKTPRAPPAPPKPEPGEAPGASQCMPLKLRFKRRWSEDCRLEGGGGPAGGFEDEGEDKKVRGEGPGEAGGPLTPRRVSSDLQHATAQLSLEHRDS
In short: (§1)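 Human transcription factors fused to GST were expressed in yeast, captured on glutathione beads, given DNA barcodes and pooled with a GST-only negative control. Pools were incubated with 200 nmole of a 16-mer random double-stranded DNA library in Tris/NaCl/DTT/glycerol buffer at room temperature for 30 min. They were then washed, crosslinked with 0.1% formaldehyde, proximity-ligated (BsaI/T4 ligase, 1 h, 37 °C), PCR-amplified and sequenced on an Illumina NextSeq500. Binding signal is each 6-mer's read frequency for a factor divided by its frequency for the GST control.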

ETV3L = biological target: T2, ETV3L (Homo sapiens, UniProt Q6ZN32 1-361)
T2 sequence: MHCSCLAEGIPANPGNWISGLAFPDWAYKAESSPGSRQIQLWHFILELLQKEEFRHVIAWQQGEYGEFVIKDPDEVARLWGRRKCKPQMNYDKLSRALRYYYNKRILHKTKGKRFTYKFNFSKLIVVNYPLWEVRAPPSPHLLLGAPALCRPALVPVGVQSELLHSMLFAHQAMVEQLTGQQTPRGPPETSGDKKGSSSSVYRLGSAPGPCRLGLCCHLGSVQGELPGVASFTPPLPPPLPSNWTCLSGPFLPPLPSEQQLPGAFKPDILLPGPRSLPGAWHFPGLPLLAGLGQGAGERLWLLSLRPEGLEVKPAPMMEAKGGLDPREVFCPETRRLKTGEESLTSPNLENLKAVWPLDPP
In short: as §1

ETS2 = biological target: T3, ETS2 (Homo sapiens, UniProt P15036 1-469)
T3 sequence: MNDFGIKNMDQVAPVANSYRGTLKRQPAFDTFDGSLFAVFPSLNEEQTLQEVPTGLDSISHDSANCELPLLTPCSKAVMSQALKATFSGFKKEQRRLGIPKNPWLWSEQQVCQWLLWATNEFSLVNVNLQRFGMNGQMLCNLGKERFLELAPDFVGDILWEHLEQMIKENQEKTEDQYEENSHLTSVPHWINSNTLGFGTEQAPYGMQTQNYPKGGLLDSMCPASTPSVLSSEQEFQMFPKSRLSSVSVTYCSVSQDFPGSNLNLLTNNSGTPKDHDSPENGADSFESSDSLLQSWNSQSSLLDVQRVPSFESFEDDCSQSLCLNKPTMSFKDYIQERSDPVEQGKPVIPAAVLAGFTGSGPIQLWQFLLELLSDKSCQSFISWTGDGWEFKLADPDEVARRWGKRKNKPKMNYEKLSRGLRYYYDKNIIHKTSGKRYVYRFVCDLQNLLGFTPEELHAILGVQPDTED
In short: as §1

SPDEF = biological target: T4, SPDEF (Homo sapiens, UniProt O95238 1-335)
T4 sequence: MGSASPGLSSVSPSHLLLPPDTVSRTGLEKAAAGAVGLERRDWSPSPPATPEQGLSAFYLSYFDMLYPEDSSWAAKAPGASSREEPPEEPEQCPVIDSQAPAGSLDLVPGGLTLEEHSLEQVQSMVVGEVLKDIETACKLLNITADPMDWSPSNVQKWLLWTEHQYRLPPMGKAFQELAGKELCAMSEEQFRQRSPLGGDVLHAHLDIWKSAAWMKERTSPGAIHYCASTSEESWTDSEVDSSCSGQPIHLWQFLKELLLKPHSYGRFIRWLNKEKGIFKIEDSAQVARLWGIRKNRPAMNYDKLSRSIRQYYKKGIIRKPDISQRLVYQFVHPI
In short: as §1

ETV7 = biological target: T5, ETV7 (Homo sapiens, UniProt Q9Y603 1-341)
T5 sequence: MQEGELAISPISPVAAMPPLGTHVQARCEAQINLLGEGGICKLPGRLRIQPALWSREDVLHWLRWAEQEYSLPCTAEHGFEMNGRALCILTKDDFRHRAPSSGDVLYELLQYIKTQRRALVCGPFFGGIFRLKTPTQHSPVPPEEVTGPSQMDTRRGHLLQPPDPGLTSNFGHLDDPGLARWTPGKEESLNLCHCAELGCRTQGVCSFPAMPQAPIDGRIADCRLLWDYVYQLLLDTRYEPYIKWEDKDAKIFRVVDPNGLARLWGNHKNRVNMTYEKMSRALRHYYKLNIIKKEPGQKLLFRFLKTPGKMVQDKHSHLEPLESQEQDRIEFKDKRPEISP
In short: as §1

ELF5 = biological target: T6, ELF5 (Homo sapiens, UniProt Q9UKW6-2 1-255)
T6 sequence: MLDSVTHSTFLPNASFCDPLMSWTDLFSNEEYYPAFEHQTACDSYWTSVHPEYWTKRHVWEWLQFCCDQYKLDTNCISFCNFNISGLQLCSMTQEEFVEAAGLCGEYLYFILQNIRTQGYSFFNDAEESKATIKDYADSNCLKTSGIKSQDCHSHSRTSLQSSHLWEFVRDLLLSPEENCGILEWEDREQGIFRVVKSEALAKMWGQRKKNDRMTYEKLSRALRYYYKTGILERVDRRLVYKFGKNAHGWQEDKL
In short: as §1

ETV3 = biological target: T7, ETV3 (Homo sapiens, UniProt P41162-2 1-143)
T7 sequence: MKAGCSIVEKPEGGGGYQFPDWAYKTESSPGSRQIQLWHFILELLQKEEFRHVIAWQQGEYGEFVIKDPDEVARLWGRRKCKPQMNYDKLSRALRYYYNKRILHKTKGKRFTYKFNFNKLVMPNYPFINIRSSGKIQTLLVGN
In short: as §1

ETV6 = ETV6 (Homo sapiens, UniProt P41212 1-452)
In short: as §1

Chain of ETV6 (P41212 whole entry): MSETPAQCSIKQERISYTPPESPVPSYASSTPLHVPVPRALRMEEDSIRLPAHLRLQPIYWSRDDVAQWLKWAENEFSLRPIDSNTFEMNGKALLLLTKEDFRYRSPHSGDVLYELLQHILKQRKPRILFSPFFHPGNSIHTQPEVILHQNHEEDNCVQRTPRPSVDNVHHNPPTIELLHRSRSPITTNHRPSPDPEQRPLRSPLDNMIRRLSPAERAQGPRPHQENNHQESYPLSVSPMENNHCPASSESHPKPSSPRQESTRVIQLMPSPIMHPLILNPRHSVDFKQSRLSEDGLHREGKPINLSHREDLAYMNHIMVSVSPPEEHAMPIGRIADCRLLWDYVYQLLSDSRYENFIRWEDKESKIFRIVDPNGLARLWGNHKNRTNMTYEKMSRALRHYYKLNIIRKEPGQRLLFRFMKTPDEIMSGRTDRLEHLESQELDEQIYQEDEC

| Sequence | binding signal (ERF) | binding signal (ETV3L) | binding signal (ETS2) | binding signal (SPDEF) | binding signal (ETV7) | binding signal (ELF5) | binding signal (ETV3) | binding signal (ETV6) |
| --- | --- | --- | --- | --- | --- | --- | --- | --- |
| AAACTG | 1.03 fold enrichment (6-mer frequency, TF over GST control) | 1.08 fold enrichment (6-mer frequency, TF over GST control) | 1.08 fold enrichment (6-mer frequency, TF over GST control) | 1.02 fold enrichment (6-mer frequency, TF over GST control) | 1.13 fold enrichment (6-mer frequency, TF over GST control) | 1.1 fold enrichment (6-mer frequency, TF over GST control) | 1.07 fold enrichment (6-mer frequency, TF over GST control) | 1.12 fold enrichment (6-mer frequency, TF over GST control) |
| TGCACT | 1.28 fold enrichment (6-mer frequency, TF over GST control) | 1.34 fold enrichment (6-mer frequency, TF over GST control) | 1.32 fold enrichment (6-mer frequency, TF over GST control) | 1.4 fold enrichment (6-mer frequency, TF over GST control) | 1.42 fold enrichment (6-mer frequency, TF over GST control) | 1.29 fold enrichment (6-mer frequency, TF over GST control) | 1.35 fold enrichment (6-mer frequency, TF over GST control) | 1.41 fold enrichment (6-mer frequency, TF over GST control) |
| TTTGTG | 1.23 fold enrichment (6-mer frequency, TF over GST control) | 1.12 fold enrichment (6-mer frequency, TF over GST control) | 1.11 fold enrichment (6-mer frequency, TF over GST control) | 1.23 fold enrichment (6-mer frequency, TF over GST control) | 1.2 fold enrichment (6-mer frequency, TF over GST control) | 1.18 fold enrichment (6-mer frequency, TF over GST control) | 1.13 fold enrichment (6-mer frequency, TF over GST control) | 1.14 fold enrichment (6-mer frequency, TF over GST control) |
| ATACGT | 1.11 fold enrichment (6-mer frequency, TF over GST control) | 1.18 fold enrichment (6-mer frequency, TF over GST control) | 1.19 fold enrichment (6-mer frequency, TF over GST control) | 1.23 fold enrichment (6-mer frequency, TF over GST control) | 1.1 fold enrichment (6-mer frequency, TF over GST control) | 1.14 fold enrichment (6-mer frequency, TF over GST control) | 1.14 fold enrichment (6-mer frequency, TF over GST control) | 1.14 fold enrichment (6-mer frequency, TF over GST control) |
| AACAAG | 1.19 fold enrichment (6-mer frequency, TF over GST control) | 1.18 fold enrichment (6-mer frequency, TF over GST control) | 1.06 fold enrichment (6-mer frequency, TF over GST control) | 1.05 fold enrichment (6-mer frequency, TF over GST control) | 1.14 fold enrichment (6-mer frequency, TF over GST control) | 1.22 fold enrichment (6-mer frequency, TF over GST control) | 1.11 fold enrichment (6-mer frequency, TF over GST control) | 1.12 fold enrichment (6-mer frequency, TF over GST control) |
| TAGTGT | 1.02 fold enrichment (6-mer frequency, TF over GST control) | 1.04 fold enrichment (6-mer frequency, TF over GST control) | 1.11 fold enrichment (6-mer frequency, TF over GST control) | 1.18 fold enrichment (6-mer frequency, TF over GST control) | 1.2 fold enrichment (6-mer frequency, TF over GST control) | 1.14 fold enrichment (6-mer frequency, TF over GST control) | 1.13 fold enrichment (6-mer frequency, TF over GST control) | 1.02 fold enrichment (6-mer frequency, TF over GST control) |
| TTGCTA | 1.37 fold enrichment (6-mer frequency, TF over GST control) | 1.35 fold enrichment (6-mer frequency, TF over GST control) | 1.33 fold enrichment (6-mer frequency, TF over GST control) | 1.31 fold enrichment (6-mer frequency, TF over GST control) | 1.37 fold enrichment (6-mer frequency, TF over GST control) | 1.21 fold enrichment (6-mer frequency, TF over GST control) | 1.28 fold enrichment (6-mer frequency, TF over GST control) | 1.23 fold enrichment (6-mer frequency, TF over GST control) |
